MITF act = increases MITF-driven TRPM1 promoter luciferase signal | SK-MEL-5 TRPM1-promoter luciferase, 24 h; % of positive control, neutral wells = 0 | AID 588334 | 300,000 tested, 0.75% active | activation, % at 12.5 µM;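 active = mean activation of at least 80% with every replicate also reaching 80%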;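 note: 0% = neutral control wells and 100% = parthenolide positive control wells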
C2C12 statin = protects C2C12 myotubes from simvastatin toxicity. ATP luminescence, 48 h; scaled: DMSO 0, geranylgeraniol control 100. rescue of ATP level, % at 7.49 µM. 330,000 tested, 0.78% active. AID 602340;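 active = mean ATP rescue above about 67%, or every replicate alone reaching that limit, limit read from the data, passing the limit was not always enough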;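 note: myotubes were challenged with 10 µM simvastatin during compound exposure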
esBAF inh = SWI/SNF esBAF complex inhibition; mouse ES cells, Bmi1-luciferase knock-in reporter, 24 h; 100% = twice the neutral-well signal; reporter increase, % at 12.5 µM; 350,000 tested, 2% active; in the data active = activation above about 40%;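 note: 0% = median of the plate's neutral control wells and 100% = double that signal; a rise in the Bmi1 reporter signal indicates esBAF inhibition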
FXN GAA850 act = increases GAA850 frataxin promoter reporter activity. activation, % at 6 µM. 360,000 tested, 0.56% active. HEK293 lucGAA850 FXN promoter luciferase reporter, 24 h; percent of 10 µM SAHA response;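 active = activation above the average of all compounds screened plus 3 SD, cutoff fixed separately per campaign, cut at about 7.5% in these data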;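 note: 0% = DMSO wells and 100% = 10 µM SAHA wells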
Wnt act = activates Wnt/beta-catenin signaling in a reporter cell assay; activator, plate reader; activation, % at 9.35 µM; 300,000 tested, 1.2% active; AID 743398; in the data active = activation above about 30%, passing the limit was not always enough;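 note: 0% = neutral control wells and 100% = positive control wells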
GAA30 counter = GAA30 FXN promoter activation counter-screen. shares compounds with FXN GAA850 act. HEK293 lucGAA30 FXN promoter luciferase, 24 h; DMSO = 0%, 5 µM ipriflavone = 100%. activation, % at 6 µM. 1,900 tested, 66% active. AID 588350;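 active = mean activation above the mean of solvent-only control wells plus 3 SD, cut at about 22% in these data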;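 note: counterscreen of GAA850 promoter hits where activity marks nonselective or luminescence artifacts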
FXN GAA850 conf = GAA850 FXN promoter activation confirmation | HEK293 lucGAA850 FXN promoter luciferase reporter, 24 h; 100% = activation by SAHA | 1,900 tested, 86% active | shares compounds with FXN GAA850 act | activation, % at 6 µM;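 active = mean activation above a set limit taken from the primary screen, cut at about 8% in these data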;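 note: 0% = DMSO wells and 100% = 10 µM SAHA wells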
Active calls of the source: *; x = no result shown; ! = not active in a repeat. Shown are actives, neighbours in structure and some others; about 3.3% of the full set was active somewhere.

SMILES | MITF act | C2C12 statin | esBAF inh | FXN GAA850 act | Wnt act | GAA30 counter | FXN GAA850 conf
COC(=O)[C@@H]1[C@@H](CO)[C@@H]2Cn3c(ccc(-c4cccnc4)c3=O)[C@H]1N2CCc1ccccc1 | x | 9 | 3 | x | x | x | x
CN(C)[C@@H]1C(=O)C(C(N)=O)=C(O)[C@@]2(O)C(=O)C3=C(O)c4c(O)cccc4[C@@](C)(O)C3[C@H](O)C12 (stereo partly specified) | -9 | 8 | -1 | 15*! | 1 | 28* | 9.1*
CCC(=NC(C)c1ccccc1)c1c(O)[nH]c(=O)[nH]c1=O (stereo unspecified) | 23 | 0 | -11 | 8.5* | 0 | 16 | 10*
O=[N+]([O-])c1ccc(N2CCCCCC2)c2nonc12 | x | 0 | 9 | 4 | -2 | x | x
CCN1C(=O)C(=Cc2ccc(C)s2)C(=O)N(CC)C1=S | 8 | x | x | 9.0* | 6 | 79* | 45*
CCCN1[C@@H]2c3ccc(-c4cccc(C(=O)N(C)C)c4)c(=O)n3C[C@H]1[C@H](CO)[C@H]2C(=O)OC | x | -20 | -3 | x | x | x | x
CN1CC(C(=O)c2ccccc2)C(C(=O)c2ccccc2)C1 (stereo unspecified) | x | -13 | 57* | 4 | 2 | x | x
CCCNC(=O)[C@@H]1[C@@H](CO)[C@@H]2Cn3c(cccc3=O)[C@H]1N2CCC | x | 19 | 5 | x | x | x | x
C=CCNC(=O)c1c(N)n(Cc2ccco2)c2nc3ccccc3nc12 | -22 | 19 | -9 | 9.6* | -5 | 17 | 8.6*
CC(C)(C)C(=O)c1cn(CC(=O)NCc2ccco2)c2ccccc12 | 85* | x | x | 3 | -1 | x | x
CCN(CC)C(=O)c1ccc2c(c1)C1C=CCC1C(C(=O)O)N2 (stereo unspecified) | -10 | 125* | -2 | 0 | -2 | x | x
COc1ccc(-n2c(/C=C3\C(=O)Nc4ccccc43)nc3ccccc3c2=O)cc1 | 1 | x | x | 0 | -1 | x | x
CC/C(=N\NC(N)=O)c1c(O)[nH]c(=O)[nH]c1=O | -2 | x | x | 1 | 74* | x | x
CN(c1ccc(O)cc1)c1ccc([N+](=O)[O-])c2nonc12 | x | 117* | -10 | 0 | 5 | x | x
CCCN1[C@@H]2Cn3c(ccc(-c4ccc(F)cc4)c3=O)[C@H]1[C@@H](C(=O)OC)[C@@H]2CO | x | 5 | 4 | x | x | x | x
CCNC(=O)C1OC(n2cnc3c(N)ncnc32)C(O)C1O (stereo unspecified) | 13 | -5 | -13 | 10* | x | 18 | 26*
CN1C(=O)C(C)(C2=CCCCC2)C(=O)NC1=S (stereo unspecified) | -4 | x | x | -2 | -3 | x | x
O=C(Cc1ccccn1)N1CCCCN2[C@@H](CO)[C@@H](c3ccc(-c4ccccc4F)cc3)[C@@H]2C1 | x | -13 | 2 | x | x | x | x
COC(=O)[C@@H]1[C@@H](C(=O)OC)C2(c3ccccc3-c3ccccc32)N(c2ccc(Cl)cc2)N1C#N | -93 | x | x | 13* | x | -96 | -19
COc1ccc2c(c1)/C(=C/c1cnc[nH]1)C(=O)N2 | -34 | 34 | 52* | 43* | 13 | 116* | 76*
CN1C(=O)NC(=O)C(C)(C2=CCCCC2)C1=O (stereo unspecified) | 100* | 4 | 28 | 2 | 0 | x | x
C=C1C(=O)O[C@@H]2C[C@@H](C)[C@H]3C=CC(=O)[C@]3(O)C[C@@H]12 | -1 | 33 | 12 | 14* | 8 | x | x
COc1ccc(-c2ccc([C@@H]3[C@H]4CN(C(=O)Cc5ccncc5)CCCCN4[C@H]3CO)cc2)cc1 | x | -7 | 6 | x | x | x | x
COC(=O)[C@H]1[C@H](CO)[C@H]2Cn3c(ccc(-c4cccnc4)c3=O)[C@@H]1N2S(=O)(=O)c1ccccc1F | x | 1 | -1 | x | x | x | x
Cn1cccc1/C=C1\C(=O)NC(=O)N(Cc2ccccc2)C1=O | -23 | x | x | 8.0* | 10 | -7 | 24*
C=CCn1c(O)c(C(=O)CCCCCC)c(=O)[nH]c1=O | -1 | 6 | -7 | 2 | x | x | x
COC(=O)C[C@]1(C(=O)OC)CN(C#N)N(c2ccc(Cl)cc2)C12c1ccccc1-c1ccccc12 | -95 | x | x | -15 | -22 | x | x

Screens: PubChem, several laboratories
